In all, about 410,000 compounds went through this assay and about 5,100 (1.2%) were called active. Not shown: some 8% with an inconclusive outcome. The full list was thinned out, with actives kept by preference. Unmarked numbers belong to inactive results. Calls follow the shape of the full dose curve; tested in HEK293T cells.
Experiment: High Throughput Screening for Foot and Mouth Disease Virus Antivirals; also: read-out not given here; nearly all actives have a fitted effect of over 45% in size
Details: FMDV antiviral cell-based qHTS; series mostly up to 57.9 µM; activity change, negative = inhibition: at the top concentration
% is scaled to controls: 0 for no effect and ±100 for the full control effect; potency is read from the fitted curve at half-maximal effect.

Structure (SMILES)	Potency	activity change, negative = inhibition
COc1ccc(Oc2ncc3nc(-c4ccc(F)cc4)c(=O)n(C)c3n2)cc1		-9.03%
CC(C)=CC1C(C(=O)O)C1(C)C (centres undefined)		-6.78%
CS(=O)(=O)N1CCC2(CC1)CN(c1ccncc1)C2		-4%
CN(CCO)c1ccc(/C=N/Nc2nncc3ccccc23)cc1	10 µM (active)	
Cn1c(=O)c2c(nc(OCc3cccnc3)n2Cc2ccccc2)n(C)c1=O		-27%
CCS(=O)(=O)N1CCCC(C(=O)NCCCN(C)Cc2ccccc2)C1 (centres undefined)		-15.3%
CC(=O)N1CCC2(CC1)CCN(c1ccncc1)CC2		-9.96%
CC(C)(C)OC(=O)N[C@H](C(=O)OC(C)(C)C)c1ccc(Br)cc1		0%
O=C(O)c1ccc(N/N=C/c2ccc3ncccc3c2)cc1	2.82 µM (active)	
Cc1cccc(N2CCN(C(=O)c3oc(=O)c4ccccc4c3-c3ccccc3)CC2)c1C		-5.53%
Cn1cc(-c2nc3cnc(N4CCNCC4)nc3n(CCc3ccccc3)c2=O)c2ccccc21		-24.2%
O=C(c1cccc(Cl)c1)N1CCN(CCc2ccncc2)CC1		-13.6%
Cc1ccc(S(=O)(=O)N2CCCc3cc(NS(=O)(=O)c4cc(C)ccc4C)ccc32)cc1		38.1%
COCc1[nH]nc2c1C(C1C=CCCC1)C(C#N)=C(N)O2 (centres undefined)	31.6 µM (active)	
COc1cccc(CNc2nccn(-c3ccc(OC)c(OC)c3)c2=O)c1		-12.6%
Cc1nnc(NC(=O)CSc2nc3c([nH]c4ccccc43)c(=O)n2-c2cccc(Cl)c2)s1		-12.3%
Cn1c(=O)c2c(nc(Br)n2CCSc2nc3ccccc3o2)n(C)c1=O		-16.2%
CN(C)C(=O)[C@@H]1C[C@@H](Sc2nc3ccccc3[nH]2)CN1Cc1ccc(Cl)cc1		39.8%
COc1ccc(NC(=O)CSc2nccn2C2CCCC2)cc1OC		-3.75%
O=C(CSc1nccn1Cc1ccc(F)cc1)NCc1ccccc1		-2.54%
COc1ccc(CC(=O)Nc2ccc(-c3nc4ccccc4s3)c(C)c2)cc1		13.8%
CCOC(=O)CCP(=O)(O)C(O)(c1ccccc1)c1ccccc1		-8.31%
CC(=O)c1cc(CN2CCC(C(=O)Nc3cccc(-c4cscn4)c3)CC2)cs1	20 µM (active)	
CN(C)C(=O)c1ccc(-c2cncnc2Nc2ccccc2)cc1		-6.02%
CC1CCCN(Cc2nc3c(c(=O)n(C)c(=O)n3C)n2CC(=O)c2ccccc2)C1 (centres undefined)		0%

Structure (SMILES)	Potency	activity change, negative = inhibition
Cc1[nH]c2c(C(=O)NCC3Cc4cccc(-c5cccnc5)c4O3)cccc2c1C (centres undefined)		12.1%
CCC(Oc1ccccc1)C(=O)OCC(=O)Nc1c(C)nn(-c2ccccc2)c1C (centres undefined)		-16.5%
COc1cccc(NC(=O)N2CCN(C(=O)c3nsc4ccccc34)CC2)c1		17.7%
Oc1ccc(-c2c(-c3ccccc3)nn3c(C(F)(F)F)cc(C(F)(F)F)nc23)cc1		-10.1%
COc1ccc(CCNc2ncnc3sc(C(=O)N4CCCC4)c(C)c23)cc1OC		-6.91%
CCOC(=O)c1c(C)[nH]c(C)c1C(=O)COC(=O)/C=C/c1cccc([N+](=O)[O-])c1		-27.2%
COc1ccc(CNC(=O)CSCc2nc(-c3ccccc3F)oc2C)cc1		-18.8%
CCCCC/C=C\C/C=C\C/C=C\C/C=C\CCCCCC(=O)NCCO		-8.95% [at 6.7 µM]
COC(=O)CCNc1ccc2c(c1)OCCO2	11.2 µM (active)	
Cc1ccc(CN2COc3cc(C)c4c(oc(=O)c5ccccc54)c3C2)cc1		-6.49%
C=CCn1c(SCc2ccccc2)nc2c1c(=O)[nH]c(=O)n2C		32.2%
C=CCN1CCC2(C)c3cc(O)ccc3CC1[C@@H]2C (some centres undefined)		-3.63%
CCc1cnc2c(c1SCC(=O)c1ccccc1)c(=O)n(C)c(=O)n2C		-24.2%
O=C1c2ccccc2C(=O)N1CCC#Cc1ccc2cc(C3(O)CCCCC3)oc(=O)c2c1	39.8 µM (active)	
Cc1ccnc(SCCn2c(Br)nc3c2c(=O)[nH]c(=O)n3C)n1		-13.3%
CCOC(=O)C1=C(c2ccccc2)NC(=O)NC1c1cc(OC)c(OC)cc1OC (centres undefined)		-0.619%
O=C(Nc1ccccc1Cl)N1CCC(CN2CCCCC2)CC1		5.93%
CCCCc1nnc(NC(=O)CSc2nc(N)cc(=O)[nH]2)s1		6.16%
CC1C(=O)N(Cc2ccccc2)c2ccccc2N1C(=O)c1ccccc1 (centres undefined)	31.6 µM (active)	
FC(F)(F)c1ccccc1-c1nc(-n2ccnc2)c2ccccc2n1		-7.33%
COCCNc1ncnc2ccc(-c3cccnc3)cc12		-22.4%
NCCCNCCCCN(CCCN)/[N+]([O-])=N/O		-17.2%
COc1ccccc1-c1ccc(C(=O)N(C)C(C)c2ccon2)c(N2CCN(c3ccccc3F)CC2)n1 (centres undefined)	inactive	
CCN1CCC(O)(/C=C/c2ccc(C)cc2)C(C(=O)/C=C/c2ccc(C)cc2)C1 (centres undefined)	28.2 µM (active)	
CCS(=O)(=O)c1ncc(N(Cc2ccc(F)cc2)Cc2ccco2)c(C(=O)Nc2cc(C)ccc2C)n1		7.45%

Structure (SMILES)	Potency	activity change, negative = inhibition
Cc1cc(C)n2nc(C(=O)Nc3cccc(S(=O)(=O)N4CCOCC4)c3)nc2n1		-6.23%
CCN1C(=O)C(=Cc2c(C)n(CC(=O)NCC3CCCO3)c3ccccc23)C(=O)N(CC)C1=S (centres undefined)	25.1 µM (active)	
Cc1ccc(-c2nn(CCC(=O)Nc3ccc(Cl)c(Cl)c3)c(=O)c3ccccc23)cc1		1.63%
O=C(Nc1ccccc1C(=O)N1CCOCC1)c1ccc(CSc2ccccc2)cc1		0%
O=C(c1cccc(F)c1)N1CCC2(CCCN(Cc3ccncc3)C2)CC1		-26.4%
COC(C)C(C(=O)OCC1=CCN2CC[C@H](O)[C@@H]12)C(C)C (some centres undefined)		-2.63%
COc1ccc(CNC(=O)COc2ccccc2C(=O)c2cnn(-c3ccccc3)c2)cc1OC		-16.8%
CCN(CCCNC(=O)Cn1ncc2c([nH]c3ccccc32)c1=O)c1cccc(C)c1		-8.64%
COc1ccc(-c2cn3nc(N4CCCC(C(=O)NCCCOC(C)C)C4)sc3n2)cc1 (centres undefined)		-20.5%
CC(c1cccnc1)N(CCN(C)C)C(=O)Nc1ccc(Cl)c(Cl)c1 (centres undefined)		-16.7%
Cc1ccc2nc(NC(=O)c3nc(SCc4ccccc4F)ncc3Cl)sc2c1		-21.4%
O=C(CSCc1cnn(-c2ccccc2)c1-n1cccc1)NCc1ccc(Cl)cc1		-12.8%
C=CCOc1ccc(/C=C/C(=O)OC(C)C(=O)Nc2ccc(NC(C)=O)cc2)cc1 (centres undefined)		-10.8%
CCC(=O)N1CCc2cc(S(=O)(=O)NC(Cc3ccccc3)C(=O)NCc3ccc(C)cc3)ccc21 (centres undefined)		7.8%
Cc1cccn2c(CNCC(C)Oc3cccnc3)c(C(=O)N3CCOCC3)nc12 (centres undefined)	4.47 µM (active)	
Cc1cccc2nc(-c3ccc(Cl)s3)c(Nc3ccc4c(c3)OCCO4)n12		42.3%
CCc1ccccc1NC(=O)CSc1nc(C)c(C(=O)Nc2ccccc2)c(-c2ccc(Cl)cc2)c1C#N		-3.98%
CNS(=O)(=O)c1cccc(C(=O)OCC(=O)N2c3ccccc3NC(=O)C2(C)C)c1		-4.37%
COCCn1c(=O)c(-c2cc(F)cc(F)c2)nc2cnc(N3CCNCC3)nc21		0.569%
CC(=O)Oc1c2c(c3c(c1CC=C(C)C)O[C@@]14C(=CC5CC1C(C)(C)OC4(C/C=C(\C)C(=O)O)C5=O)C3=O)OC(C)(CCC=C(C)C)C=C2 (some centres undefined)	20 µM (active)	
CCCCCn1c(SCCC(C)C)nc2c1c(=O)[nH]c(=O)n2C	39.8 µM (active)	
O=C1/C(=C\c2cccnc2)CN(Cc2ccccc2)C/C1=C\c1cccnc1	6.31 µM (active)	
CCCS(=O)(=O)N1CCC(C(=O)NCCCN(C)Cc2ccccc2)CC1	28.2 µM (active)	
COc1ccc(NC(=O)Nc2cccc(-c3noc(C)n3)c2)cc1		1.15%
CC(C)(C)c1ccc(Oc2ccc(N)cc2)cc1	2.51 µM (active)	

Structure (SMILES)	Potency	activity change, negative = inhibition
CNc1ccc(-c2nc(-c3ccccc3C)no2)cc1[N+](=O)[O-]	inactive	
CCOC(=O)c1c(NC(=O)COC(=O)c2ccc(S(=O)(=O)C(F)F)cc2)sc(C(=O)N(C)C)c1C		0.764%
Cn1c(SCc2ccc(F)cc2)nnc1-c1ccncc1		-6.09%
CCOC(=O)c1cc2cc(-c3c(C(=O)OCC)oc4cc(O)cc(O)c4c3=O)ccc2o1	31.6 µM (active)	
CCc1nc(-c2cc(S(=O)(=O)N3CCN(c4ccc(OC)cc4)CC3)ccc2OC)no1		2.16%
COc1cc(-c2cccnc2)cc2c1OCCN(C(=O)Cc1csc(C)n1)C2		0.56%
Cc1ccc(-c2cc(C(=O)N/N=C/C=C/c3ccco3)c3ccccc3n2)cc1C	1.58 µM (active)	
COc1ccc(-n2c(=O)c(C)nc3cnc(N4CCOCC4)nc32)cc1		-8.77%
CCn1ccnc1C[C@@H]1COc2ccccc2O1		6.47%
CCOC(=O)C1C(=O)C=C(c2ccc(OC)cc2)CC1c1ccco1 (centres undefined)		-7.7%
COc1ccc(-n2nnc(-c3nsc(NC(=O)c4ccc(C)c(C)c4)n3)c2C)cc1Cl		-19.3%
O=C(Nc1ccccc1)N1CCN(C2c3ccccc3-c3ccccc32)CC1		-14%
CC(=O)Nc1ccc(C(=O)Nc2nc(-c3cc(C)n(Cc4ccccc4)c3C)cs2)cc1	22.4 µM (active)	
CC(=O)N(CN1C(=O)C2C3C=CC(C3)C2C1=O)c1cccc(Cl)c1 (centres undefined)		5.14%
Cc1ccn2c(c1)nc(=O)c1cc(S(=O)(=O)N3CCC(C)CC3)ccc12	11.2 µM (active)	
CC(C)c1nnc(NC(=O)COC(=O)/C=C/c2ccc([N+](=O)[O-])cc2)s1		-20.7%
Cn1cnc(C(F)(F)F)c1-c1ccc([N+](=O)[O-])cc1		-19.4%
O=C(CSc1ncc(CO)n1Cc1ccc(F)cc1)NCc1ccco1	inactive	
O=c1c(-c2ccc(F)cc2)nc2cnc(N3CCOCC3)nc2n1-c1ccccc1		-17.7%
O=C(CCCC(=O)N1CCN(c2cccc(Cl)c2)CC1)c1ccccc1		6.15%
CCC1CCCCN1S(=O)(=O)c1ccc(NC(=O)c2cc(=O)c3ccccc3o2)cc1 (centres undefined)	20 µM (active)	
Fc1ccc(-c2csc(-c3ccc(C4SCCS4)cc3)n2)cc1F		75.2%
CCNS(=O)(=O)c1ccc(CCC(=O)N2CCN(c3cc(Cl)ccc3C)CC2)cc1	15.8 µM (active)	
Cc1ccc(S(=O)(=O)c2c(Nc3cccc(Cl)c3)sc(C(=O)c3ccc4c(c3)OCO4)c2N)cc1		9.11%

Reference: PubChem BioAssay AID1159524 (National Center for Advancing Translational Sciences (NCATS), 2015)
